{"source": "PubChem BioAssay AID463173", "about": "(ICCB-Longwood Screening Facility, Harvard Medical School, 2010)", "note": "Out of some 52,000 compounds screened, about 4,300 (8.3%) were called active. The sample as a whole holds a higher share of actives than the screen did. Values without a mark were called inactive. Rule as the data show it: active = survival mostly below about 52% (no sharp cut-off); inactive = mostly above about 56%."}
{"test_system": "DeltatarO mutant", "assay": "growth inhibition of S. aureus wild type versus tarO mutant, primary screen, teichoic acid synthesis inhibitors, RN4220, OD600 (AID 463173)", "settings": "OD600, 18 h, hits give low values, screened at 18.75 µg/mL (by protocol)"}
{"smiles": "COc1ccccc1CNC(=O)CCC1N=C2c3ccccc3N=C(SCC(=O)NCCc3ccccc3)N2C1=O", "note": "(configuration not stated)", "survival": "131%"}
{"smiles": "COc1ccc(NC(=O)CCS(=O)(=O)c2nc(-c3ccc4c(c3)OCO4)cc(C(F)(F)F)n2)cc1OC", "survival": "79%"}
{"smiles": "N#C/C(=C\\c1cn(Cc2ccc(C#N)cc2)c2ccccc12)C(=O)NCc1ccco1", "survival": "67%"}
{"smiles": "COc1cc(-c2ccno2)ccc1S(=O)(=O)N1CCN(c2ccccc2)CC1", "survival": "72%"}
{"smiles": "COc1ccc(-n2ccnc2SCC(=O)Nc2cccc(OC)c2)cc1", "survival": "98%"}
{"smiles": "CCc1ccc(CNC(=O)CSc2c3c(nc4ccc(Cl)cc24)CCCC3)cc1", "survival": "63%"}
{"smiles": "CC(=O)c1ccc(NC(=O)COCc2cc(-c3ccc(F)cc3)on2)cc1", "survival": "102%"}
{"smiles": "Cc1c(Cl)cccc1NC(=O)c1cccc(NC(=O)N2CCSc3ncccc32)c1", "survival": "80%"}
{"smiles": "O=C(CNCC1CCCO1)Nc1ccccc1-n1cccc1", "note": "(configuration not stated)", "survival": "70%"}
{"smiles": "O=S(=O)(c1ccccc1)c1nc(-c2cccc(Cl)c2)oc1NCc1ccccc1", "survival": "83%"}
{"smiles": "COc1cc(C(=O)N(Cc2ccc(C(C)C)cc2)C2CCS(=O)(=O)C2)cc(OC)c1OC", "note": "(configuration not stated)", "survival": "46% (active)"}
{"smiles": "Cc1ccn2c(Nc3c(C)cccc3C)c(-c3ccc(Cl)s3)nc2c1", "survival": "37% (active)"}
{"smiles": "Cc1ccc(-c2ccc(=O)n(CC(=O)NCCc3ccc(Cl)cc3)n2)cc1", "survival": "69%"}
{"smiles": "COc1cccc(C(=O)N2c3ccc(C)cc3C(C)(c3ccccc3)CC2(C)C)c1", "note": "(configuration not stated)", "survival": "-5% (active)"}
{"smiles": "O=C(NC1CCCCC1)C(c1ccc(O)c(O)c1)N(C(=O)Cn1nnc2ccccc21)C1CCCCC1", "note": "(configuration not stated)", "survival": "99%"}
{"smiles": "COc1ccc(-c2nnc(Nc3ccc(OCC(N)=O)cc3)c3ccccc23)cc1", "survival": "69%"}
{"smiles": "CCCCSc1nnc2[nH]c(=O)cc(C)n12", "survival": "99%"}
{"smiles": "CC(C)(C)C(=O)NC1CC(=O)N(c2ccc3c(c2)OCCO3)C1", "note": "(configuration not stated)", "survival": "125%"}
{"smiles": "CC1CCN(C(=O)c2cc3c(=O)n(C)c4ccccc4c3s2)CC1", "survival": "88%"}
{"smiles": "CCN(Cc1ccccc1)C(=O)c1cc2ccc3cccnc3c2[nH]1", "survival": "49%"}
{"smiles": "CCOC(=O)c1c(-c2ccc(C)cc2)csc1NC(=O)c1nc(SCC)ncc1Cl", "survival": "84%"}
{"smiles": "COC(=O)c1cc(S(=O)(=O)NCC2CCN(Cc3cccc(F)c3)CC2)cn1C", "survival": "122%"}
{"smiles": "COc1cccc(/C=C/c2nc(C#N)c(NC3CCCCC3)o2)c1", "survival": "69%"}
{"smiles": "COc1ccc(C(=O)/C=C/c2cn(CC(O)CN3CCc4ccccc43)c3ccccc23)cc1OC", "note": "(configuration not stated)", "survival": "68%"}
{"smiles": "COc1ccc(CC(=O)N2CC(=O)Nc3ccc(Br)cc3C2c2ccc(F)cc2)cc1", "note": "(configuration not stated)", "survival": "30% (active)"}
{"smiles": "COc1ccc(-n2c(=O)c3c4c(sc3n3c(SCCC(C)C)nnc23)COC(C(C)C)C4)cc1", "note": "(configuration not stated)", "survival": "59%"}
{"smiles": "COc1cc(Cl)c(NC(=O)c2cc(CN3CCCC3)on2)c(OC)c1", "survival": "94%"}
{"smiles": "COc1cccc(-n2nnc3c(sc4nc(C)cc(C)c43)c2=O)c1", "survival": "91%"}
{"smiles": "O=C(NCc1ccco1)c1ccc2c(c1)N(Cc1ccc(Cl)cc1)C(=O)c1ccccc1S2", "survival": "71%"}
{"smiles": "NC(=O)c1ccccc1NS(=O)(=O)c1ccccc1", "survival": "97%"}
{"smiles": "COc1ccc(-c2nc3sc(CCNC(=O)c4ccc(Br)o4)c(C)n3n2)cc1", "survival": "92%"}
{"smiles": "CCc1ccc2oc(C(=O)NCc3ccccc3)cc(=O)c2c1", "survival": "66%"}
{"smiles": "O=C(CSc1nc2nccnc2c(=O)n1CCc1c[nH]c2ccccc12)Nc1ccccc1", "survival": "73%"}
{"smiles": "CCOc1ccc(Nc2nc(Nc3ccc(OCC)cc3)nc(N3CCOCC3)n2)cc1", "survival": "44% (active)"}
{"smiles": "CCC(=O)NC(c1ccccc1OC)c1cc(Cl)c2cccnc2c1O", "note": "(configuration not stated)", "survival": "68%"}
{"smiles": "CSc1ccc(CCNC(=O)CCn2c(=O)c3cccn3c3ccc(F)cc32)cc1", "survival": "48%"}
{"smiles": "CCC1Oc2ccccc2N(CC(=O)NCc2ccccc2)C1=O", "note": "(configuration not stated)", "survival": "-1% (active)"}
{"smiles": "COC(=O)c1ccc(CSc2nc3ccncc3n2Cc2ccc(F)cc2)cc1", "survival": "93%"}
{"smiles": "CC(C)CC(=O)Nc1nnc2n1CCS2", "survival": "99%"}
{"smiles": "Cc1nc2ccccn2c(=O)c1NC(=O)c1ccccc1Cl", "survival": "131%"}
{"smiles": "Cc1cc(C)c(-c2n[nH]c3c2C(c2ccccc2F)N(CCO)C3=O)c(O)c1", "note": "(configuration not stated)", "survival": "77%"}
{"smiles": "O=C(C1CCC(CNS(=O)(=O)c2ccc(Br)s2)CC1)N1CCN(c2ccc(F)cc2)CC1", "note": "(configuration not stated)", "survival": "74%"}
{"smiles": "CC(=O)c1ccc(NC(=O)CCCc2nc(-c3cccc(C)c3)no2)cc1", "survival": "69%"}
{"smiles": "CCCCc1ccc(NC(=O)CSc2nc(=O)[nH]c3c2CCCC3)cc1", "survival": "74%"}
{"smiles": "COc1ccc(Nc2ncnc3c2cnn3-c2ccc(C)cc2)cc1Cl", "survival": "128%"}
{"smiles": "O=C(Cn1ncc2c3ccccc3n(Cc3ccc(Cl)cc3)c2c1=O)NC1CCCCCC1", "survival": "96%"}
{"smiles": "COc1ccc(/C=C/c2nc(C#N)c(N3CCN(c4ccccc4)CC3)o2)cc1OC", "survival": "88%"}
{"smiles": "CCOC(=O)c1ccccc1NC(=O)N1CCc2c(sc(C)c2CC)C1c1ccccc1", "note": "(configuration not stated)", "survival": "124%"}
{"smiles": "COc1cccc(CNC(=O)CN2C(=O)COc3ccc(S(=O)(=O)N4CCOCC4)cc32)c1", "survival": "94%"}
{"smiles": "COc1cccc(-c2nc(CS(=O)(=O)CC(=O)NCCc3ccc(Cl)cc3)c(C)o2)c1", "survival": "63%"}
{"smiles": "O=C(NCc1ccco1)C(c1ccco1)N(C(=O)Cn1nnc2ccccc21)c1ccccc1", "note": "(configuration not stated)", "survival": "65%"}
{"smiles": "COc1ccc(CCN2C(=O)N(c3ccc(F)cc3)C(=O)C2CC(=O)Nc2ccc(OC)cc2)cc1", "note": "(configuration not stated)", "survival": "67%"}
{"smiles": "Cc1ccc(N2C(=O)C3CN4CCCN4C3C2=O)cc1", "note": "(configuration not stated)", "survival": "78%"}
{"smiles": "CCCCCn1c(CCCNC(=O)c2ccccc2OC)nc2ccccc21", "survival": "53%"}
{"smiles": "Cc1nnc(NC(=O)CSc2nccn2Cc2ccc(Cl)cc2)s1", "survival": "112%"}
{"smiles": "C1CCC(N2CCC(N3CCCCC3)CC2)CC1", "survival": "91%"}
{"smiles": "COc1ccccc1NC(=O)CSc1oc(-c2cccs2)nc1S(=O)(=O)c1ccc(Br)cc1", "survival": "68%"}
{"smiles": "O=C(NCc1ccccc1)C(=O)NCC(c1cccs1)S(=O)(=O)c1ccccc1", "note": "(configuration not stated)", "survival": "52% (active)"}
{"smiles": "Cc1ccc(CNC(=O)c2cc3c(s2)-c2c(C)cccc2OC3)cc1", "survival": "68%"}
{"smiles": "Cc1ccc2oc3c(c(=O)c2c1)C(c1ccc(OCC(N)=O)cc1)N(Cc1ccc2c(c1)OCO2)C3=O", "note": "(configuration not stated)", "survival": "93%"}
{"smiles": "CCOC(=O)c1ccc(NC(=O)CSc2nc3ccccc3c(=O)n2CCNC(C)=O)cc1", "survival": "91%"}
{"smiles": "Cc1cccc(C(CC(=O)NCC2(c3ccccc3)CCCC2)c2ccccc2)c1O", "note": "(configuration not stated)", "survival": "38% (active)"}
{"smiles": "CCOc1ccc(OCC)c(NC(=O)c2cnc(SC)nc2-c2ccccc2)c1", "survival": "32% (active)"}
{"smiles": "Cc1ccccc1OCCn1c(-c2ccc(Cl)cc2)nc2ccccc2c1=O", "survival": "57%"}
{"smiles": "CCOc1cccc(C2Nc3ccccc3-c3cc(C)nn32)c1O", "note": "(configuration not stated)", "survival": "195%"}
{"smiles": "CCOC(=O)c1c(NC(=O)c2ccc(C)cc2)sc2c1CCCCC2", "survival": "-2% (active)"}
{"smiles": "O=C(Nc1cccc(-c2nc3cc(Cl)ccc3o2)c1)c1cc([N+](=O)[O-])ccc1N1CCOCC1", "survival": "40% (active)"}
{"smiles": "Clc1cccc(N2CCN(c3ncnc4c3nc3n4CCCCC3)CC2)c1", "survival": "11% (active)"}
{"smiles": "COc1ccccc1Cn1ccn(Cc2c(F)cccc2Cl)c(=O)c1=O", "survival": "110%"}
{"smiles": "Cc1ccc(C)c(NC(=O)C(=O)NCCc2csc3nc(-c4ccccc4C)nn23)c1", "survival": "109%"}
{"smiles": "Cc1ccc(CNC(=O)c2cc(-c3ccc(Cl)cc3)on2)cc1", "survival": "93%"}
{"smiles": "CC1CCCN(CCCNC(=O)Cn2ncc3c([nH]c4ccccc43)c2=O)C1", "note": "(configuration not stated)", "survival": "94%"}
{"smiles": "CCOc1ccccc1NC(=O)c1c(NC(=O)Cc2ccccc2)sc2c1CCCC2", "survival": "81%"}
{"smiles": "CC(=O)c1cc2c(cc1N/C(=N/S(=O)(=O)c1ccc(Cl)cc1)c1ccc(F)cc1)OCO2", "survival": "99%"}
{"smiles": "Cc1ccc(C)c(CN2C(=O)c3ccccc3S(=O)(=O)c3ccc(C(=O)N4CCN(c5ccccc5F)CC4)cc32)c1", "survival": "79%"}
{"smiles": "Cc1cccc2c1N(Cc1ccccc1OCCC(C)C)C(=O)C2=O", "survival": "2% (active)"}
{"smiles": "NNC(=O)C1CCN(S(=O)(=O)c2ccccc2N)CC1", "survival": "95%"}
{"smiles": "Cc1cc(C)cc(-n2nnc(-c3nsc(NC(=O)c4ccccc4Cl)n3)c2C)c1", "survival": "64%"}
{"smiles": "COc1ccccc1C(=O)n1nc(-c2ccco2)nc1NCc1ccc(Cl)cc1", "survival": "54%"}
{"smiles": "O=C1/C(=C/c2ccccc2O)CC/C1=C\\c1ccccc1O", "survival": "55% (active)"}
{"smiles": "COc1ccc(N2CCN(CC(O)COc3ccc(C)cc3C)CC2)cc1", "note": "(configuration not stated)", "survival": "98%"}
{"smiles": "Cc1ccc(NC(=O)c2oc3ccccc3c2NC(=O)c2ccccc2C)cc1", "survival": "79%"}
{"smiles": "CCN1CCN(CCCNC(=O)c2cnn(-c3ccc(OC)cc3)c2C2CCN(C(=O)OC(C)(C)C)CC2)CC1", "survival": "95%"}
{"smiles": "COc1ccc(-c2noc(CSc3nc4ccccc4[nH]3)n2)cc1", "survival": "51%"}
{"smiles": "O=S(=O)(c1ccc(Br)cc1)c1nc(-c2ccco2)oc1SCc1ccccc1F", "survival": "44% (active)"}
{"smiles": "CCCOc1ccc(CNC(=O)c2cc3ccccn3n2)cc1", "survival": "116%"}
{"smiles": "Cc1ccc(-n2c(=O)c3c(cnn3C)n(CC(=O)Nc3c(C)cccc3C)c2=O)cc1", "survival": "85%"}
{"smiles": "CCOC(=O)c1c(C)[nH]c(C)c1S(=O)(=O)N1CCCC(C(=O)NCc2cccc(OC)c2)C1", "note": "(configuration not stated)", "survival": "78%"}
{"smiles": "CCOc1ccc(CNC(=O)CSc2nnc(C)c3c(C)n(-c4ccc(Cl)cc4)nc23)cc1", "survival": "91%"}
{"smiles": "Cc1ccc(NC(=O)CN2C(=O)CCSc3ccc(S(=O)(=O)N4CCCC4)cc32)cc1", "survival": "86%"}
{"smiles": "COc1cccc(NC(=O)Cn2cnc3c(nc4n3CCCCC4)c2=O)c1", "survival": "76%"}
{"smiles": "Cc1ccc(N(Cc2cccs2)C(=O)c2ccc(Br)o2)cc1", "survival": "73%"}
